SMILES strings stand for the structures. Records with an inconclusive call do not appear. Active and inactive are the calls of the source. Calls follow the shape of the dose curve; as a rule, active = well fitted curve in the direction sought with a large enough effect in the repeat runs; inconclusive = weak or mixed curves; inactive = no such curve, though single readings can be large; an effect the other way counts as inactive or inconclusive.

The source of these data is PubChem BioAssay (Tox21).

The target of assay [1] is Cytochrome P450 2C19 (Homo sapiens) (UniProt P33261). Kind of assay: Cytochrome P450 Family 2 Subfamily C Member 19 (CYP2C19) small molecule antagonists: luciferase reporter qHTS assay (AID 1671197). Also: nearly all actives have a fitted effect of over 65% in size. Also: potency is read from the fitted curve at half-maximal effect. In a few lines:
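P450-Glo CYP2C19 system: enzyme-substrate mix with compound 10 min at room temperature, then NADPH regeneration solution, 1 h at 37C. Proluciferin-to-luciferin conversion detected by luminescence after 20 min with detection reagent; ketoconazole as positive control.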
(In a reporter assay the amount or activity of a reporter protein is the signal.)

For assay [2], the target named is Cytochrome P450 2C9 (Homo sapiens) (UniProt P11712). Kind of assay: Cytochrome P450 Family 2 Subfamily C Member 9 (CYP2C9) small molecule antagonists: luciferase reporter qHTS assay (AID 1671198). Also: nearly all actives have a fitted effect of over 50% in size. Also: potency is read from the fitted curve at half-maximal effect. In a few lines: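 Enzyme-substrate mix preincubated with compound 10 min at room temperature; reaction started with NADPH regeneration solution, 1 h 37C. Luminescent luciferin product read after 20 min detection reagent.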

Assay [3] deals with Cytochrome P450 1A2 (Homo sapiens) (UniProt P05177). Kind of assay: Cytochrome P450 Family 1 Subfamily A Member 2 (CYP1A2) small molecule antagonists: luciferase reporter qHTS assay (AID 1671199). Also: nearly all actives have a fitted effect of over 50% in size. Also: potency is read from the fitted curve at half-maximal effect. In a few lines: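 Inhibition of CYP1A2 conversion of proluciferin to luciferin, detected by luminescence. Reaction run 1 h at room temperature with NADPH regeneration after brief compound preincubation.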

In assay [4] the target is Voltage-gated inwardly rectifying potassium channel KCNH2 (Homo sapiens) (UniProt Q12809). As to the kind of experiment: Human Ether-a-go-go-Related Gene (hERG) channel small molecule antagonists: fluorescence cell-based qHTS assay (AID 1671200).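 Also: hERG-expressing U2OS cells given a thallium stimulus after FluxOR II dye loading; series mostly up to about 77 µM; nearly all actives have a fitted effect of over 50% in size.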 In outline:
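In this thallium-flux screen, overnight-cultured U2OS cells bearing the channel are dye-loaded in darkness for an hour, rested 10 min at room temperature, and then monitored kinetically at 480/540 nm for two minutes post-stimulus.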
On the technique in general: The hERG channel carries a current that helps repolarise heart muscle cells.

Assay [5] deals with Cytochrome P450 3A4 (Homo sapiens) (UniProt P08684). As to the kind of experiment: Cytochrome P450 Family 3 Subfamily A Member 4 (CYP3A4) small molecule antagonists: luciferase reporter qHTS assay (AID 1671201). Also: nearly all actives have a fitted effect of over 50% in size. Also: potency is read from the fitted curve at half-maximal effect. In outline: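 CYP3A4 activity was followed with a P450-Glo proluciferin substrate. Test compounds in DMSO were preincubated 10 min; NADPH regeneration then ran 1 h, and light output was read 20 min after detection reagent.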
Chain of Cytochrome P450 3A4 (Homo sapiens) (P08684 whole entry, looked up): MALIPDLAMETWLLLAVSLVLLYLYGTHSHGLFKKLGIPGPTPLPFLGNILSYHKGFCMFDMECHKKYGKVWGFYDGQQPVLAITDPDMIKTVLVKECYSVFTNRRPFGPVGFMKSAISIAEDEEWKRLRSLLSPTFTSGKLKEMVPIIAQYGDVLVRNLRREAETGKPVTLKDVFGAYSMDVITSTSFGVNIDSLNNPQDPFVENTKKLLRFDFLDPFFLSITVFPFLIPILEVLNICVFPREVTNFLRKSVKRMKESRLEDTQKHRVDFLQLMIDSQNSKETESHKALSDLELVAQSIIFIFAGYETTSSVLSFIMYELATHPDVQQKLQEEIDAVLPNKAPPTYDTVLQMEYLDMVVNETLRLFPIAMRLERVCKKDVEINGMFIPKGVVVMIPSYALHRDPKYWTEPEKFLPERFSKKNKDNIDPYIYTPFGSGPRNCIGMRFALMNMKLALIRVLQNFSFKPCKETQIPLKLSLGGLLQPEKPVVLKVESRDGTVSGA

Chain of Voltage-gated inwardly rectifying potassium channel KCNH2 (Homo sapiens) (Q12809 whole entry, looked up): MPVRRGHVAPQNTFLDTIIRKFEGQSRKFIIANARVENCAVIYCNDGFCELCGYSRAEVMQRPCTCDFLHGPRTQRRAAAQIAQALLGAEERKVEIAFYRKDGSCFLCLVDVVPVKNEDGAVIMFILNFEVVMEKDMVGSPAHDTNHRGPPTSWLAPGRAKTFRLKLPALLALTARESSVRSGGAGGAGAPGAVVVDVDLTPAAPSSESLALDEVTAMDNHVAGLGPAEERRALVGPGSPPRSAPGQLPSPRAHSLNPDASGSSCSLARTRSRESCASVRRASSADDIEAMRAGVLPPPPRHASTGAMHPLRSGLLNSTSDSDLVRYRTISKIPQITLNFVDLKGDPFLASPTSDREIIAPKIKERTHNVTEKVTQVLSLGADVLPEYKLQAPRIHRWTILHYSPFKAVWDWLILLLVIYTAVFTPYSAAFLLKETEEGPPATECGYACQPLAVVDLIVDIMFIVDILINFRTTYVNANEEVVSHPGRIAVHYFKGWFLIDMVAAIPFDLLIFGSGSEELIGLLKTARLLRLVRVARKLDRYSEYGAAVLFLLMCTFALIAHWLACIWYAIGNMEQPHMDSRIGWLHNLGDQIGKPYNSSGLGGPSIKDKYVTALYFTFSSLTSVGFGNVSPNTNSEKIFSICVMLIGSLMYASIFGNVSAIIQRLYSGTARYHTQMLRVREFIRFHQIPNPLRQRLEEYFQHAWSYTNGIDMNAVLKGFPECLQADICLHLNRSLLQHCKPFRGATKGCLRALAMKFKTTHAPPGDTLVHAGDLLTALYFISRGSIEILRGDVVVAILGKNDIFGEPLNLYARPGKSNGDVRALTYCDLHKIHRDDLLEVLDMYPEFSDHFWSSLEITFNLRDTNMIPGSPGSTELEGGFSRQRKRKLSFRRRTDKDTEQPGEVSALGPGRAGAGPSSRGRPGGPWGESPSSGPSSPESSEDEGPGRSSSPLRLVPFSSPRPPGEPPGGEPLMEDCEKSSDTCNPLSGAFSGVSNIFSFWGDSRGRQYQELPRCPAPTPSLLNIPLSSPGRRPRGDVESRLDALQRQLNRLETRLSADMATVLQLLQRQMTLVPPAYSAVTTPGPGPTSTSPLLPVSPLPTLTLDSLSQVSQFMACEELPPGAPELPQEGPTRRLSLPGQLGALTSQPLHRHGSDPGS
Chain of Cytochrome P450 2C9 (Homo sapiens) (P11712 whole entry, looked up): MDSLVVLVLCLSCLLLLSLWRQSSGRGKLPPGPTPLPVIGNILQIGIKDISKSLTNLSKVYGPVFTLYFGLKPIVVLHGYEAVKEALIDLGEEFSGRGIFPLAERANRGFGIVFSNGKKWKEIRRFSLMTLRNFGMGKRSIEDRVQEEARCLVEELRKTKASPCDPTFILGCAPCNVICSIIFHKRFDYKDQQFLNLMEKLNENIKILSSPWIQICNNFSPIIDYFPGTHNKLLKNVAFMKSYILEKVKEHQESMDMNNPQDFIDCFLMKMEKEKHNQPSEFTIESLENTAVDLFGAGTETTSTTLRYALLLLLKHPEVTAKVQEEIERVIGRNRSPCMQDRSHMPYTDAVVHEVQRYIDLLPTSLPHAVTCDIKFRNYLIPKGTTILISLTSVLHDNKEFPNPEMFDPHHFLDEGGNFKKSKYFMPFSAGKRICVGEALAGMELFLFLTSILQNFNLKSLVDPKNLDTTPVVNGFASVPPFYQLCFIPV
Chain of Cytochrome P450 2C19 (Homo sapiens) (P33261 whole entry, looked up): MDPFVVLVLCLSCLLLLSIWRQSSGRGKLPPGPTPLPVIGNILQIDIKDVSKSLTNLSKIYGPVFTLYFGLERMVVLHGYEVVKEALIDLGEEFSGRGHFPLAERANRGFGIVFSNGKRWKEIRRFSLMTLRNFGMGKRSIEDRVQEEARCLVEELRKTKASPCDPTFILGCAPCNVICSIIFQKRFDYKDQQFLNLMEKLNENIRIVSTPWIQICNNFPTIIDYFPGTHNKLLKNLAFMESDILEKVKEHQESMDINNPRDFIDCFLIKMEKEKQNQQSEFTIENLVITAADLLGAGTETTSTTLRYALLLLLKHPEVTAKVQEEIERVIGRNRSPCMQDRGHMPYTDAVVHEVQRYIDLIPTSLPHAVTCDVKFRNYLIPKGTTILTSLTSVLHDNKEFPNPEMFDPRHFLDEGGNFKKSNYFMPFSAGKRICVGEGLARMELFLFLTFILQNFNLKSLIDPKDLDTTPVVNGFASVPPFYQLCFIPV
Chain of Cytochrome P450 1A2 (Homo sapiens) (P05177 whole entry, looked up): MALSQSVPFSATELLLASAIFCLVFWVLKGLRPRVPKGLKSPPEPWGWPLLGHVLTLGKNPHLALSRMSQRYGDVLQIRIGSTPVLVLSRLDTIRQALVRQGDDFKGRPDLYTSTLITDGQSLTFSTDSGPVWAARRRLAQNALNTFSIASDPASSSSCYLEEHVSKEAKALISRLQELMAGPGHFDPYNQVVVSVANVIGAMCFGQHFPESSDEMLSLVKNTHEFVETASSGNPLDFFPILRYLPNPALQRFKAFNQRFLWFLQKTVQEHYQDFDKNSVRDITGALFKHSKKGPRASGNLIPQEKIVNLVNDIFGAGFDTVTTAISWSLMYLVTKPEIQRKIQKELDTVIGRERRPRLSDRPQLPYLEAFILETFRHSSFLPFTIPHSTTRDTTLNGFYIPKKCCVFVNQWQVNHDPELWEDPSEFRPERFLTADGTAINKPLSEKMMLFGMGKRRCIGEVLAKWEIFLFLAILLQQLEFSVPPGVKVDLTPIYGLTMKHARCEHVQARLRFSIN

For `O=C1OC(CN2CCOCC2)CN1/N=C/c1ccc([N+](=O)[O-])o1` (stereo not drawn), the Potency result in assay [1], in assay [2], in assay [3], in assay [4] and in assay [5] was “inactive” in each case.

Regarding `CCOC(=O)Cc1cccc2ccccc12`, the Potency in assay [1] was 20 µM (active); in assay [3] it was 15.9 µM (active). Moreover, the Potency entry in assay [2], in assay [4] and in assay [5] was “inactive” each time.

As to `NC(=O)C(c1ccccc1)(c1ccccc1)[C@@H]1CCN(CCc2ccc3c(c2)CCO3)C1`, the Potency entry in assay [1], in assay [2], in assay [3] and in assay [5] was “inactive” in each case.

With `CN1CCN(C(c2ccccc2)c2ccccc2)CC1`, the Potency result in assay [1], in assay [2], in assay [3], in assay [4] and in assay [5] was “inactive” in each case.

In the case of `CCO[C@H](Cc1ccc(OCCc2ccc(OS(C)(=O)=O)cc2)cc1)C(=O)O`, the Potency entry in assay [1], in assay [2], in assay [3], in assay [4] and in assay [5] was “inactive” in each case.

Turning to `CC(C)(CO)[N+](=O)[O-]`, the Potency entry in assay [1], in assay [2], in assay [3], in assay [4] and in assay [5] was “inactive” in each case.

`Brc1c2ccccc2cc2ccccc12`: the Potency in assay [1] is 35.9 µM (active); in assay [2] it was 35.9 µM (active); in assay [3] it was 0.639 µM (active); in assay [5], 18 µM (active). The Potency entry in assay [4] was “inactive”.

For the compound `CC(=O)c1cccc([N+](=O)[O-])c1`, the Potency result in assay [1], in assay [2], in assay [4] and in assay [5] was “inactive” in each case. Further, the Potency in assay [3] is 35.5 µM (active).

On to `COc1ccc(C(=O)Nc2nc3ccccc3c(NCc3ccccc3)c2C#N)cc1`, for which the Potency in assay [1] was 17.8 µM (active); in assay [2], 2 µM (active); in assay [3] it was 15.9 µM (active); in assay [5], 4.48 µM (active).

`CCN(CC)c1ccc2c(-c3ccccc3C(=O)O)c3ccc(=[N+](CC)CC)cc-3oc2c1`: the Potency was 71 µM (active) in assay [1], 28.3 µM (active) in assay [2], 35.6 µM (active) in assay [3] and 12.6 µM (active) in assay [5]. For the same compound, the Potency result in assay [4] was “inactive”.

With `CC(C)(C)OCC1CO1` (stereo not drawn), the Potency result in assay [1], in assay [2], in assay [3], in assay [4] and in assay [5] was “inactive” throughout.
